# Assay results from PubChem BioAssay (Tox21).
# “And” between values parts separate entries of the source, which are not always exact repeats. Identical values can stand only once. Records with an inconclusive call do not appear. Where a call stands in place of a potency, no number is given. Where a structure was tested more than once in an assay, its records may differ in their call. The source made the active and inactive calls. Calls follow the shape of the dose curve; as a rule, active = well fitted curve in the direction sought with a large enough effect in the repeat runs; inconclusive = weak or mixed curves; inactive = no such curve, though single readings can be large; an effect the other way counts as inactive or inconclusive.
# Key:
# [1] = A CellTox Green Cytotoxicity Assay to monitor cytotoxicity in HEK293 cells - 40 hour (AID 1224871); also: nearly all actives have a fitted effect of over 45% in size
# Procedure, shortened: (§1)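 Dead-cell fluorescence measured kinetically: asymmetric cyanine dye, HEK293, 600 cells/well, 5 h settle, 23 nL cpd/DMSO, 37 C, reads 0–40 h every 8 h.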
# [2] = qHTS RealTime-Glo MT Cell Viability Assay in HEK293 cells - 16 hour (AID 1224872); also: nearly all actives have a fitted effect of over 50% in size
# Procedure, shortened: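 Homogeneous bioluminescent viability format in HEK293 cells (600 cells/well). Following 5 h at 37 C/5% CO2, 23 nL compound was pintooled; the signal was measured repeatedly during 40 h incubation.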
# [3] = qHTS RealTime-Glo MT Cell Viability Assay in HepG2 cells - 8 hour (AID 1224873); also: nearly all actives have a fitted effect of over 55% in size
# Procedure, shortened: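 Real-time viability: cells seeded at 600 per well together with NanoLuc and cell-permeant prosubstrate, compounds added after 5 h incubation. Luminescence tracked at 0, 8, 16, 24, 32 and 40 h of exposure.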
# [4] = qHTS RealTime-Glo MT Cell Viability Assay in HEK293 cells - 40 hour (AID 1224874); conditions: RealTime-Glo luminescence; max response: stronger effect = lower value; also: nearly all actives have a fitted effect of over 50% in size
# Procedure, shortened: (§2)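 600 HEK293 cells per well, dispensed already mixed with RealTime-Glo MT reagents. Compound dosing came 5 h later. The same wells were read for luminescence at 0, 8, 16, 24, 32 and 40 h of exposure at 37 C.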
# [5] = A CellTox Green Cytotoxicity Assay to monitor cytotoxicity in HEK293 cells - 24 hour (AID 1224875); also: nearly all actives have a fitted effect of over 45% in size
# Procedure, shortened: as §1
# [6] = A CellTox Green Cytotoxicity Assay to monitor cytotoxicity in HepG2 cells - 16 hour (AID 1224876); also: nearly all actives have a fitted effect of over 45% in size
# Procedure, shortened: (§3)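 First, HepG2 cells (600/well) mixed with reagent were plated; second, after 5 h at 37 C they received compounds via pintool; third, fluorescence was measured at 0 h through 40 h at 8 h intervals.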
# [7] = qHTS RealTime-Glo MT Cell Viability Assay in HepG2 cells - 32 hour (AID 1224877); also: nearly all actives have a fitted effect of over 55% in size
# Procedure, shortened: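 Cell number in HepG2 cultures estimated from NanoLuc luminescence generated by metabolic reduction of a prosubstrate by living cells. The homogeneous, nonlytic format allowed repeated reads at 0, 8, 16, 24, 32 and 40 h of compound exposure.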
# [8] = A CellTox Green Cytotoxicity Assay to monitor cytotoxicity in HepG2 cells - 24 hour (AID 1224878); also: nearly all actives have a fitted effect of over 45% in size
# Procedure, shortened: as §3
# [9] = A CellTox Green Cytotoxicity Assay to monitor cytotoxicity in HepG2 cells - 40 hour (AID 1224879); also: nearly all actives have a fitted effect of over 40% in size
# Procedure, shortened: as §3
# [10] = qHTS RealTime-Glo MT Cell Viability Assay in HEK293 cells - 0 hour (AID 1224880); also: nearly all actives have a fitted effect of over 45% in size
# Procedure, shortened: as §2
# Potency is read from the fitted curve at half-maximal effect.
SMILES,Potency [1],Potency [2],Potency [3],max response [4],Potency [5],Potency [6],Potency [7],Potency [8],Potency [9],Potency [10],Potency [4]
CCC1(c2ccc(N)cc2)CCC(=O)NC1=O (configuration not stated),inactive,inactive,inactive,6.38% (inactive),inactive,inactive,inactive,inactive,inactive,inactive,–
Brc1ccc(Br)cc1,inactive,inactive,inactive,1.04% (inactive) and 3.61% (inactive),inactive,inactive,inactive,inactive,inactive,inactive,–
C=C(C)C#N,inactive,inactive and 21.9 µM (active),inactive,3.27% (inactive),inactive,inactive,inactive,inactive,inactive,inactive,5.49 µM (active)
CCOP(=S)(OCC)SCSC(C)(C)C,inactive,inactive,inactive,5.63% (inactive) and -1.38% (inactive),inactive,inactive,inactive,inactive,inactive,inactive,–
O=NN1CCOCC1,inactive,inactive and 3.47 µM (active),inactive,-0.852% (inactive),inactive,inactive,inactive,inactive,inactive,inactive,1.95 µM (active)
CC(C)=CC1C(C(=O)OCc2cccc(Oc3ccccc3)c2)C1(C)C (configuration not stated),inactive,inactive,inactive,-1.31% (inactive) and -6.07% (inactive),inactive,inactive,inactive,inactive,inactive,inactive,–
CCCCSP(=O)(SCCCC)SCCCC,inactive,inactive,inactive,-17.8% (inactive) and -14.6% (inactive),inactive,inactive,inactive,inactive,inactive,inactive,–
Cc1cc(Cl)ccc1N=CN(C)C,inactive,inactive,inactive,2.7% (inactive) and 1.16% (inactive),inactive,inactive,inactive,inactive,inactive,inactive,–
COc1ccc(CO)cc1,inactive,inactive,inactive,11.4% (inactive) and -15.8% (inactive),inactive,inactive,inactive,inactive,inactive,inactive,–
CC1(C)Cc2cccc(O)c2O1,inactive,inactive,inactive,1.32% (inactive) and -0.986% (inactive),inactive,inactive,inactive,inactive,inactive,inactive,–
CCN(CC)C(=O)C(C)Oc1cccc2ccccc12 (configuration not stated),inactive,inactive,inactive,-27.1% (inactive) and -29.7% (inactive),inactive,inactive,inactive,inactive,inactive,inactive,–
C=CC(=O)OCC(CC)(COC(=O)C=C)COC(=O)C=C,4.48 µM (active) and 7.76 µM (active),6.33 µM (active) and 12.3 µM (active),22.5 µM (active) and 9.77 µM (active),–,inactive,inactive,25.2 µM (active) and 12.3 µM (active),14.2 µM (active),12.6 µM (active),inactive,3.56 µM (active) and 9.77 µM (active)
O=[N+]([O-])c1ccc(Nc2ccccc2)cc1,inactive,27.8 µM (active),inactive,–,inactive,inactive,inactive,inactive,inactive,inactive,27.8 µM (active) and 21.9 µM (active)
O=C(O)c1nn(Cc2ccc(Cl)cc2Cl)c2ccccc12,inactive,inactive,inactive,-3.1% (inactive) and 1.84% (inactive),inactive,inactive and 95.2 nM (active),inactive,inactive and 107 nM (active),inactive and 95.2 nM (active),inactive,–
CC(C)Nc1ccc(Nc2ccccc2)cc1,48.8 µM (active) and 49 µM (active),17.3 µM (active) and 19.5 µM (active),48.8 µM (active) and 38.9 µM (active),–,48.8 µM (active) and 54.9 µM (active),inactive and 49 µM (active),54.7 µM (active),43.6 µM (active),43.6 µM (active),7.73 µM (active) and 19.5 µM (active),17.3 µM (active) and 17.4 µM (active)
ClCc1ccccn1,inactive,inactive,inactive,0.166% (inactive) and 14.2% (inactive),inactive,inactive,inactive,inactive,inactive,inactive,–
